# In the supplement of paper PMC6555819:
# Tested on: THRa homodimer (NR concentration 90 nM)
# Experiment: PBM binding z-score (relative to random genomic background probes); higher = stronger binding; sequences stand for … in GC…GCGATTGACAGCGTAGAATGAAGG
# Outline: (§1)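 Antibodies against each partner of ligand-free nuclear receptor dimers (one per run) detected binding on custom Agilent 4×180K protein-binding microarrays after 1 h incubation. The double-stranded probes had 34-nt variable regions carrying direct-repeat seeds, single-nucleotide variants, half-site ablations and random human genomic background sequences. Binding z-scores, from regression-normalized fluorescence, use the random background probes as reference.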
row,Sequence,PBM binding z-score
1,CGAGACAGGTGAAAGGTAACTCAGTCTGGTACGC,-0.303
2,TGAATGAGGTTATAAGAGCAGGGAACGTTGCAAA,0.0456
3,CCTGCTAGGTGATGGTCAGCTAATCTACAGTATG,-0.545
4,TCTGCTAGGTCAGTTGGTCAACTAACGAGCTGCC,-0.321
5,TCATGTAGATCAATAGAGGTTAAGAAAGTGCGCT,-0.192
6,TGAATGAGGTTAGAAGATCAGGGAACGTTGCAAA,-0.107
7,CCGACAGGGGCAGAAAGGTTACCATACCATCCGG,-0.126
8,CCGGCTGGGGCAAGGTTACCATAACGCACAGCCA,-0.0935
9,TTACCAAGGTGTGCTGAGGTCGTTGATCCAACTC,1.77
10,GGAACGAAGGCAAGTTGATAGCAGAGTTTGATGG,-1.3
11,ATATGCAGGTTACATCCGGGTCATTCAGGCTATG,2.19
12,CCTACTGGGCCACGAAAGTTCATTGATTCAGTGA,-0.104
13,ATATGTAGGTTGCATCCGGGTCATTCAGGCTATG,1.96
14,TCTTATAGGTAATACAGGTGAAAGTCGGCATCTA,0.611
15,TCGAGTAGGTTAGTCGAGGCATTCAGCCAACATA,-0.612
16,CCAAGTAGGTTATGGGGCATTCAGGCAACGGTGA,-0.0137
17,ATTTGTAGGTTAAGGGTCATTCAGGTTGGTTCGC,2.55
18,TCTTGTAGATCAAGCAGATTAAGAAAGCCTGAGT,-0.521
19,GTACCAAGGTGAATAGGTCGATGATGAGTAGGCG,0.425
20,CATACAGGATCAGCTAGGCCAGAGTAGGGACGGC,0.03

row,Sequence,PBM binding z-score
1,ACAGACAGGTGAGTGAATGTAACTCAGCTGGACG,-0.644
2,TGAATGAGGTTAAAGATCATGGAACGTGGCGTCG,0.35
3,CAAACTAGGACACAGAGGTCAAAGTCCGTGCGTA,2.5
4,CGTCCAAGGTGAATGCTAGGTCAGTGAAAGCATT,1.59
5,TTTTGTAGATCAGCAGGTTAAGAAAGCTGGCCAA,-0.308
6,TGAATGAGGTTAGAGATCAGGGAACGTGGCGTCG,0.0858
7,TCATATAGGTAAATGCCAGGTGAAAGTCCGATCT,1.33
8,CCTACTGGGCCACAAAAGGTCATTGATTCAGTGA,0.921
9,CATACTGGGCCATCAGGTCATTGATATCAACGTT,3.27
10,ATATGTAGGTTACATCCGCGTCATTCAGGCTATG,0.124
11,GCAGACAGGTGAAACGCAGGTAACTTAGGGTGGC,-0.353
12,ATATGTAGGTTAGCTGGGGTCTTTCAGACTAGGC,0.871
13,GCTTGTAGATCAATGTTAAGAAAGACTAAGCTAA,-1.2
14,ACCCGGAGGACAAAGGTCAGAGCTACGCCAGTGA,0.681
15,ACTTACGGGTCAACGATGTTATAGCACGCGTATA,0.387
16,CCTACTGGGCCACGAAAGATCATTGATTCAGTGA,-0.393
17,CCTACTGGGCCATCAGGTCCTTGATATCAACGTT,0.322
18,GCTTCTAGATCAAGGTTAAGAAAGACTAAGCTAA,-0.453
19,CAAACTAGGTCACCGGAAGCTCAAAGTCCGCATG,1.92
20,CGTCAAAGTTCAACTAAGGGAACGTAAAGCACGC,0.0368

# Tested on: VDR homodimer (NR concentration 270 nM)
# Experiment: as above
# Outline: as §1
row,Sequence,PBM binding z-score
1,CGAGACAGGTGAAAGGTAACTCAGTCTGGTACGC,-0.342
2,TGAATGAGGTTATAAGAGCAGGGAACGTTGCAAA,0.451
3,CCTGCTAGGTGATGGTCAGCTAATCTACAGTATG,-0.612
4,TCTGCTAGGTCAGTTGGTCAACTAACGAGCTGCC,-0.774
5,TCATGTAGATCAATAGAGGTTAAGAAAGTGCGCT,0.637
6,TGAATGAGGTTAGAAGATCAGGGAACGTTGCAAA,-0.169
7,CCGACAGGGGCAGAAAGGTTACCATACCATCCGG,0.344
8,CCGGCTGGGGCAAGGTTACCATAACGCACAGCCA,-0.883
9,TTACCAAGGTGTGCTGAGGTCGTTGATCCAACTC,2.39
10,GGAACGAAGGCAAGTTGATAGCAGAGTTTGATGG,-0.0459
11,ATATGCAGGTTACATCCGGGTCATTCAGGCTATG,2.77
12,CCTACTGGGCCACGAAAGTTCATTGATTCAGTGA,4.01
13,ATATGTAGGTTGCATCCGGGTCATTCAGGCTATG,2.66
14,TCTTATAGGTAATACAGGTGAAAGTCGGCATCTA,0.529
15,TCGAGTAGGTTAGTCGAGGCATTCAGCCAACATA,-0.393
16,CCAAGTAGGTTATGGGGCATTCAGGCAACGGTGA,0.318
17,ATTTGTAGGTTAAGGGTCATTCAGGTTGGTTCGC,5.33
18,TCTTGTAGATCAAGCAGATTAAGAAAGCCTGAGT,-0.466
19,GTACCAAGGTGAATAGGTCGATGATGAGTAGGCG,0.182
20,CATACAGGATCAGCTAGGCCAGAGTAGGGACGGC,0.0286

row,Sequence,PBM binding z-score
1,ACAGACAGGTGAGTGAATGTAACTCAGCTGGACG,-0.199
2,TGAATGAGGTTAAAGATCATGGAACGTGGCGTCG,0.314
3,CAAACTAGGACACAGAGGTCAAAGTCCGTGCGTA,5.25
4,CGTCCAAGGTGAATGCTAGGTCAGTGAAAGCATT,-0.00133
5,TTTTGTAGATCAGCAGGTTAAGAAAGCTGGCCAA,-0.168
6,TGAATGAGGTTAGAGATCAGGGAACGTGGCGTCG,-0.315
7,TCATATAGGTAAATGCCAGGTGAAAGTCCGATCT,0.435
8,CCTACTGGGCCACAAAAGGTCATTGATTCAGTGA,1.92
9,CATACTGGGCCATCAGGTCATTGATATCAACGTT,2.38
10,ATATGTAGGTTACATCCGCGTCATTCAGGCTATG,0.163
11,GCAGACAGGTGAAACGCAGGTAACTTAGGGTGGC,-0.61
12,ATATGTAGGTTAGCTGGGGTCTTTCAGACTAGGC,0.329
13,GCTTGTAGATCAATGTTAAGAAAGACTAAGCTAA,-0.713
14,ACCCGGAGGACAAAGGTCAGAGCTACGCCAGTGA,1.24
15,ACTTACGGGTCAACGATGTTATAGCACGCGTATA,1.21
16,CCTACTGGGCCACGAAAGATCATTGATTCAGTGA,-0.52
17,CCTACTGGGCCATCAGGTCCTTGATATCAACGTT,0.000123
18,GCTTCTAGATCAAGGTTAAGAAAGACTAAGCTAA,-0.36
19,CAAACTAGGTCACCGGAAGCTCAAAGTCCGCATG,0.814
20,CGTCAAAGTTCAACTAAGGGAACGTAAAGCACGC,3.51
